esBAF inh – inhibitors of esBAF chromatin remodeling in mouse ES cells; 2% of 350,000 active; reporter increase, % at 12.5 µM; Bmi1-luciferase knock-in reporter, 24 h; 100% = twice the neutral-well signal; in the data active = activation above about 40%;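 also: a rise in the Bmi1 reporter signal indicates esBAF inhibition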
MITF TRPM1 HTS – activators of MITF-driven TRPM1 promoter activity in SK-MEL-5 cells; SK-MEL-5 TRPM1-promoter luciferase, 24 h; % of positive control, neutral wells = 0; activation, % at 12.5 µM; 0.75% of 300,000 active;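 active = mean activation of at least 80% with every replicate also reaching 80%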
MITF TRPM1 inh – reduces MITF-dependent TRPM1 promoter luciferase signal. SK-MEL-5 TRPM1 promoter luciferase, 24 h. inhibition, % at 12.5 µM. 0.83% of 330,000 active. AID 488899;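 active = mean inhibition across replicates of 60% or more, whatever share of single replicates reaches that level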
EBV LMP1 NFkB – Epstein-Barr LMP1 NF-kappaB reporter inhibition | LMP1-induced NF-kappaB luciferase reporter cells, luminescence | inhibition, % at 12.5 µM | 0.69% of 350,000 active | AID 504558; in the data active = inhibition above about 41%
Statin myotox sup – suppression of simvastatin myotoxicity; C2C12 myotubes + simvastatin, ATP luminescence, 48 h; scaled: DMSO 0, geranylgeraniol control 100; 0.78% of 330,000 active; AID 602340; rescue of ATP level, % at 7.49 µM;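 active = mean ATP rescue above about 67%, or every replicate alone reaching that limit, limit read from the data, passing the limit was not always enough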;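 also: myotubes were challenged with 10 µM simvastatin during compound exposure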
Wnt bcat act – Wnt/beta-catenin pathway activation | Wnt/beta-catenin reporter cell assay, activator, plate reader | activation, % at 9.35 µM | 1.2% of 300,000 active | AID 743398; in the data active = activation above about 30%, passing the limit was not always enough
Hits are given with their value. Most compounds without a hit are left out; they make up all but 4% or so of the library.

What do the screens show for `CC1CCCN(C(=O)c2cc3c(=O)n4ccccc4nc3s2)C1` (configuration not stated)?
esBAF inh: 62; MITF TRPM1 HTS: inactive; MITF TRPM1 inh: inactive; EBV LMP1 NFkB: inactive; Statin myotox sup: inactive; Wnt bcat act: inactive

How did O=C(NCCc1c[nH]c2ccccc12)c1ccc2c(c1)OCO2 do in these assays?
esBAF inh: inactive; MITF TRPM1 HTS: inactive; MITF TRPM1 inh: inactive; EBV LMP1 NFkB: inactive; Statin myotox sup: inactive; Wnt bcat act: inactive

What do the screens show for `CCCc1cc(=O)[nH]c(SCC(=O)Nc2cccc3ccccc23)n1`?
esBAF inh: inactive; MITF TRPM1 HTS: inactive; MITF TRPM1 inh: inactive; EBV LMP1 NFkB: inactive; Statin myotox sup: inactive; Wnt bcat act: inactive

What do the screens show for `Cc1cccc(-c2cc3nc4c(c(N5CCCC(O)C5)n3n2)CCC4)c1` (configuration not stated)?
esBAF inh: inactive; MITF TRPM1 HTS: inactive; MITF TRPM1 inh: inactive; EBV LMP1 NFkB: inactive; Statin myotox sup: inactive; Wnt bcat act: inactive

Results for Clc1ccc(OCCCN2CCCCC2)c(Br)c1 ?
esBAF inh: 23; MITF TRPM1 HTS: inactive; MITF TRPM1 inh: inactive; EBV LMP1 NFkB: inactive; Wnt bcat act: inactive

What do the screens show for `COc1ccc(C(C(=O)NC2CCCCC2)N(C(=O)CCl)c2ccc(OC)cc2)cc1` (configuration not stated)?
MITF TRPM1 HTS: inactive; MITF TRPM1 inh: 81.5; EBV LMP1 NFkB: inconclusive

How did Cc1ccccc1NC1=NC(C)(C)N=C(N)N1 do in these assays?
esBAF inh: inactive; MITF TRPM1 HTS: inactive; MITF TRPM1 inh: inactive; EBV LMP1 NFkB: inactive; Statin myotox sup: inactive; Wnt bcat act: inactive

Results for Nc1cc2ccccc2oc1=O ?
esBAF inh: inactive; MITF TRPM1 HTS: inactive; MITF TRPM1 inh: inactive; EBV LMP1 NFkB: inactive; Statin myotox sup: inactive

How did CCCc1nc2ccc(C)cn2c1Cc1ccccc1 do in these assays?
esBAF inh: 51; Statin myotox sup: inactive; Wnt bcat act: inactive

How did Cc1ccc(C(=O)c2sc3nc4c(cc3c2N)CCC4)cc1 do in these assays?
MITF TRPM1 HTS: 125; MITF TRPM1 inh: inactive; EBV LMP1 NFkB: inactive; Wnt bcat act: 33

Results for CCOC(=O)c1nn(-c2cccc(C)c2)c2nc(-c3ccccc3)c(C#N)c(=O)n12 ?
esBAF inh: inactive; MITF TRPM1 HTS: inactive; MITF TRPM1 inh: inactive; EBV LMP1 NFkB: inactive; Statin myotox sup: inactive; Wnt bcat act: inactive

Results for N#CCCN1CCN(C(=S)c2ccc(-c3cccc(Cl)c3)o2)CC1 ?
esBAF inh: 78.4; MITF TRPM1 HTS: inactive; MITF TRPM1 inh: inactive; EBV LMP1 NFkB: inactive; Statin myotox sup: inactive

What do the screens show for `COc1cc(CNc2ncnc3c2ncn3[C@H]2CN(Cc3ccc(-c4ccccc4)cc3)C[C@@H](CO)O2)cc(OC)c1OC`?
esBAF inh: inactive; Statin myotox sup: inactive

Results for O=C(Nc1ccc(Cl)cn1)c1ccc(COc2ccccc2Br)o1 ?
esBAF inh: 87.7; MITF TRPM1 HTS: inactive; MITF TRPM1 inh: inactive; EBV LMP1 NFkB: inactive; Statin myotox sup: inactive; Wnt bcat act: inactive

Results for CCCC#Cc1cnc2c(c1)C(=O)N([C@H](C)CO)C[C@H](C)[C@@H](CN(C)Cc1cccnc1)O2 ?
esBAF inh: inactive

Results for Cc1cc(C)c(NC(=O)CNC(=O)Cc2ccc(S(=O)(=O)N3CCOCC3)s2)c(C)c1 ?
esBAF inh: inactive; EBV LMP1 NFkB: inactive; Statin myotox sup: inactive; Wnt bcat act: inactive

Results for COc1cc(OC)nc(NC(=O)NS(=O)(=O)c2ccc(OC(F)(F)F)cc2)n1 ?
esBAF inh: inactive; MITF TRPM1 HTS: inactive; MITF TRPM1 inh: inactive; EBV LMP1 NFkB: inactive; Statin myotox sup: inactive

How did COCCn1nnnc1C(c1cccs1)N1CCN(c2cccc(C(F)(F)F)c2)CC1 (configuration not stated) do in these assays?
MITF TRPM1 HTS: inactive; MITF TRPM1 inh: inactive; EBV LMP1 NFkB: inactive

How did O=C(CNC(=O)c1ccc2c(c1)OCO2)NCCOc1ccc(Cl)cc1 do in these assays?
esBAF inh: inactive; MITF TRPM1 HTS: inactive; MITF TRPM1 inh: inactive; EBV LMP1 NFkB: inactive; Statin myotox sup: inactive; Wnt bcat act: inactive

How did NS(=O)(=O)c1ccc(N/N=C/C=C/c2ccccc2[N+](=O)[O-])cc1 do in these assays?
esBAF inh: 83.1; MITF TRPM1 HTS: inactive; MITF TRPM1 inh: inactive; EBV LMP1 NFkB: inactive; Statin myotox sup: inactive; Wnt bcat act: inactive

Source: PubChem
